Experimental data from PubChem BioAssay (Tox21).
A number with no mark means an inactive call. Records with an inconclusive call do not appear. Entries that show only a call come without a potency. The source made the active and inactive calls. Unless noted, calls follow the shape of the dose curve; as a rule, active = well fitted curve in the direction sought with a large enough effect in the repeat runs; inconclusive = weak or mixed curves; inactive = no such curve, though single readings can be large; an effect the other way counts as inactive or inconclusive.

Columns and labels:
[1] = molecular target: Progesterone receptor (Homo sapiens) (UniProt P06401); assay: qHTS assay to identify small molecule antagonists of the progesterone receptor (PR) signaling pathway (AID 1346795; active = well fitted inhibition curve with a large enough effect in the signal ratio in the repeat runs, not every such curve was filed as active; the % refers to the signal ratio)
Method in brief: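 Fluorescence intensity measured 2 hr after adding beta-lactamase FRET substrate to PR-UAS-bla HEK293T cells that had been co-treated 16 hr with compound and 1 nM R5020 (final concentration) in 2% charcoal-stripped FBS.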

[2] = qHTS assay to identify small molecule antagonists of the progesterone receptor (PR) signaling pathway - cell viability counter screen (AID 1346798); also: series mostly up to about 92 µM; nearly all actives have a fitted effect of over 50% in size
Method in brief: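 CellTiter-Glo luminescence; PR-UAS-bla HEK293T, 3,000 cells/well; compound + R5020, 16 hr, 37C/5% CO2; 30 min RT before read.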

[3] = qHTS assay to identify small molecule agonists of the progesterone receptor (PR) signaling pathway - cell viability counter screen (AID 1346799; calls by dose curve; also: nearly all actives have a fitted effect of over 45% in size)
Method in brief: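 In parallel with the beta-lactamase readout, cytotoxicity toward PR-UAS-bla HEK293T cells was measured by CellTiter-Glo luminescence following 16 hr compound incubation in 2% charcoal-stripped FBS medium.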

[4] = qHTS assay to identify small molecule antagonists of the TGF-beta/Smad signaling pathway - cell viability counter screen (AID 1346824); also: nearly all actives have a fitted effect of over 50% in size
Method in brief: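 Cytotoxicity counter-screen run in the same wells as the beta-lactamase Smad reporter read: CellTiter-Glo luminescence after 30 min at room temperature. HEK 293T SBE-bla cells had 5 hr compound exposure at 37 C with TGF-beta1 (0.25 ng/mL stock).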

[5] = qHTS assay to identify small molecule agonists of the TGF-beta/Smad signaling pathway - cell viability counter screen (AID 1346829); also: top concentration of the series differs between compounds; nearly all actives have a fitted effect of over 45% in size
Method in brief: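 Compound-treated SBE-bla HEK 293T cells (5 hr, 37 C) were assessed for viability with CellTiter-Glo in parallel with the reporter read.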

[6] = qHTS assay to identify small molecule agonists of the TGF-beta/Smad signaling pathway (AID 1346859; active = well fitted activation curve with a large enough effect in the signal ratio in the repeat runs, not every such curve was filed as active; the % refers to the signal ratio; also: series mostly up to about 77 µM)
Method in brief: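 After overnight seeding, SBE-bla HEK 293T cells are dosed with compounds in DMSO and kept 5 hr at 37 C, 5% CO2. LiveBLAzer-type FRET substrate is then applied for 2 hr at room temperature.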

[7] = Human pregnane X receptor (PXR) small molecule agonists, qHTS cell viability counter screen (AID 1346977); also: nearly all actives have a fitted effect of over 50% in size; also: potency is read from the fitted curve at half-maximal effect
Method in brief: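 Viability counter screen: CellTiter-Fluor signal in PXR-Luc HepG2 cells, 24hr compound exposure, 37C, 5% CO2.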

[8] = Caspase-3/7 induction in HepG2 cells by small molecules, qHTS assay (AID 1346978); also: nearly all actives have a fitted effect of over 15% in size
Method in brief: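 Caspase-3/7 induction was measured by Caspase-Glo 3/7 luminescence (30 min, room temperature) after a 17 hr compound exposure of wild-type HepG2 cells seeded at 2,000 per well and pre-incubated 5 hr.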

[9] = Caspase-3/7 induction in CHO-K1 cells by small molecules, qHTS cell viability counter screen (AID 1346979); also: nearly all actives have a fitted effect of over 35% in size; also: potency is read from the fitted curve at half-maximal effect
Method in brief: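 Viability readout by fluorescence (CellTiter-Fluor) on wild-type CHO-K1 cells exposed for 16hr at 37C and 5% CO2 to compounds delivered in DMSO; reagent incubated 1hr before reading.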

[10] = Caspase-3/7 induction in CHO-K1 cells by small molecules, qHTS assay (AID 1346980); also: nearly all actives have a fitted effect of over 15% in size
Method in brief: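 Luminescent Caspase-Glo 3/7 read (30min, room temperature) quantified apoptosis induction. Cells were wild-type CHO-K1, treated with compound for 17hr at 37 C and 5% CO2.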

[11] = Caspase-3/7 induction in HepG2 cells by small molecules, qHTS cell viability counter screen (AID 1346981); also: series mostly up to about 92 µM; nearly all actives have a fitted effect of over 30% in size
Method in brief: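 CellTiter-Fluor fluorescence measured viability in the same wells used for Caspase-Glo 3/7. HepG2 (wild type) at 2,000 cells/well were pre-incubated 5 hr, dosed, and given reagent at 16 hr, with 1 hr further at 37C.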

[12] = molecular target: Nuclear receptor subfamily 1 group I member 2 (Homo sapiens) (UniProt O75469); assay: Human pregnane X receptor (PXR) small molecule agonists, qHTS assay (AID 1346982); also: nearly all actives have a fitted effect of over 35% in size; also: potency is read from the fitted curve at half-maximal effect
Method in brief: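 Agonist mode: luminescence from ONE-Glo after 24 h compound exposure at 37C in HepG2 cells carrying hPXR-responsive CYP3A4 luciferase, plated in charcoal-stripped serum medium 5 h beforehand.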

[13] = molecular target: Cytochrome P450 2D6 (Homo sapiens) (UniProt P10635); assay: Cytochrome P450 Family 2 Subfamily D Member 6 (CYP2D6) small molecule antagonists: luciferase reporter qHTS assay (AID 1671196); also: nearly all actives have a fitted effect of over 50% in size; also: potency is read from the fitted curve at half-maximal effect; as to activity change, negative = inhibition: series mostly up to about 120 µM
Method in brief: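 CYP2D6 activity was followed as luminescence from its luciferin product after a 1 h NADPH-driven reaction at room temperature. Enzyme-substrate mix and compound were pre-incubated for 10 min, and the signal was read 20 min after adding detection reagent.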

[14] = molecular target: Cytochrome P450 2C19 (Homo sapiens) (UniProt P33261); assay: Cytochrome P450 Family 2 Subfamily C Member 19 (CYP2C19) small molecule antagonists: luciferase reporter qHTS assay (AID 1671197); also: nearly all actives have a fitted effect of over 65% in size; also: potency is read from the fitted curve at half-maximal effect; as to activity change, negative = inhibition: series mostly up to about 120 µM
Method in brief: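 P450-Glo CYP2C19 screening system; proluciferin substrate; DMSO compound stocks; 10 min RT preincubation; NADPH regeneration, 1 h at 37C; luciferin detection reagent, 20 min RT; luminescence as RLU.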

[15] = molecular target: Cytochrome P450 2C9 (Homo sapiens) (UniProt P11712); assay: Cytochrome P450 Family 2 Subfamily C Member 9 (CYP2C9) small molecule antagonists: luciferase reporter qHTS assay (AID 1671198); also: nearly all actives have a fitted effect of over 50% in size; also: potency is read from the fitted curve at half-maximal effect; as to activity change, negative = inhibition: series mostly up to about 120 µM
Method in brief: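 Enzyme-substrate mix preincubated with compound 10 min at room temperature; reaction started with NADPH regeneration solution, 1 h 37C. Luminescent luciferin product read after 20 min detection reagent.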

[16] = molecular target: Thyrotropin-releasing hormone receptor (Homo sapiens) (UniProt P34981); assay: qHTS assay to identify small molecule antagonists of the thyrotropin-releasing hormone receptor (TRHR) signaling pathway (AID 1346877; active = well fitted inhibition curve with a large enough effect in the repeat runs, not every such curve was filed as active; also: series mostly up to about 51 µM)
Method in brief: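 Antagonist mode: after a 5 min room-temperature compound exposure, cells were stimulated with 1 nM (final) TRH. Dye-loaded TRHR-HEK293 cells were used, and calcium-dependent fluorescence was followed for 3 min, with 15-point titrations run in triplicate.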

[17] = molecular target: Thyrotropin-releasing hormone receptor (Homo sapiens) (UniProt P34981); assay: qHTS assay to identify small molecule agonists of the thyrotropin-releasing hormone receptor (TRHR) signaling pathway (AID 1346891; calls by dose curve;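 also: HEK293 cells expressing TRHR with calcium dye readout; series mostly up to about 58 µM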)
Method in brief: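 Compounds were tested as agonists at 15 concentrations, in triplicate, on TRHR-Hek293 cells; calcium-sensitive dye fluorescence was recorded for 3 min following addition.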

[18] = molecular target: Nuclear receptor subfamily 1 group I member 2 (Homo sapiens) (UniProt O75469); assay: CYP3A4 induction through human pregnane X receptor (PXR) by small molecules, qHTS assay (AID 1346984); also: nearly all actives have a fitted effect of over 40% in size
Method in brief: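 Read-out is luminescence after One-Glo addition, following a 3 hr, 37C incubation with Luciferin-IPA CYP3A4 substrate (3uM final). Before that, compounds were on DPX-2 cells (HepG2 co-transfected with PXR element plus CYP3A4-promoter luciferase) for 24 hr at 37C.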

[19] = molecular target: Nuclear receptor subfamily 1 group I member 2 (Homo sapiens) (UniProt O75469); assay: Human pregnane X receptor (PXR) activation by small molecules, qHTS assay (AID 1346985); also: nearly all actives have a fitted effect of over 40% in size
Method in brief: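 DPX-2 cells (HepG2 co-transfected with a PXR response element and a CYP3A4-promoter luciferase construct) were seeded at 2,000 per well, rested 5 hr at 37C, then exposed to DMSO-dissolved compounds for 24 hr. Activation was read as luciferase luminescence.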

Chain of Nuclear receptor subfamily 1 group I member 2 (Homo sapiens) (O75469 whole entry, looked up): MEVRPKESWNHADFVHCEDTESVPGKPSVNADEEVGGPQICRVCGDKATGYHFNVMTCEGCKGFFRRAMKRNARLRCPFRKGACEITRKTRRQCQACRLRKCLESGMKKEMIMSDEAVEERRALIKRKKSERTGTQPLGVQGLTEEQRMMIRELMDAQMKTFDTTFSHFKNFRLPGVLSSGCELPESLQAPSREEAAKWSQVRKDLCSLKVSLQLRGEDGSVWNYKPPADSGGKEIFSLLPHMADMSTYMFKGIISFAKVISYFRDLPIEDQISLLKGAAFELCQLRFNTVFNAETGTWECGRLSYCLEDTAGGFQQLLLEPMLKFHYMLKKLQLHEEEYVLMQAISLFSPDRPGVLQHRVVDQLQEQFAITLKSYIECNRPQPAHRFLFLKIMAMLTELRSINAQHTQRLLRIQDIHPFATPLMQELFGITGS
Chain of Cytochrome P450 2C9 (Homo sapiens) (P11712 whole entry, looked up): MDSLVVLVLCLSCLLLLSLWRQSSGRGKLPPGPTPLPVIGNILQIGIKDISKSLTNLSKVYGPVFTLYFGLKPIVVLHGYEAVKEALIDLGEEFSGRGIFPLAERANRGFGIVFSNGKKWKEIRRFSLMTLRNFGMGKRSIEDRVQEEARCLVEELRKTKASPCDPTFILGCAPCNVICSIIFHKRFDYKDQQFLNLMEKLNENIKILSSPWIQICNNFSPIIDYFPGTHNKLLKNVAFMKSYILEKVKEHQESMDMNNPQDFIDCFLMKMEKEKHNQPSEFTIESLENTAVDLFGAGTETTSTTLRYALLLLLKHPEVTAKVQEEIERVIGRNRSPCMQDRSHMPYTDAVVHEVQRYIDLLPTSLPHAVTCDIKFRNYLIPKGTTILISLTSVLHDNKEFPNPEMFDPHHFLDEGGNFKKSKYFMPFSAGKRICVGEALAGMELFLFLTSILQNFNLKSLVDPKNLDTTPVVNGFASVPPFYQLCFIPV
Chain of Progesterone receptor (Homo sapiens) (P06401 whole entry, looked up): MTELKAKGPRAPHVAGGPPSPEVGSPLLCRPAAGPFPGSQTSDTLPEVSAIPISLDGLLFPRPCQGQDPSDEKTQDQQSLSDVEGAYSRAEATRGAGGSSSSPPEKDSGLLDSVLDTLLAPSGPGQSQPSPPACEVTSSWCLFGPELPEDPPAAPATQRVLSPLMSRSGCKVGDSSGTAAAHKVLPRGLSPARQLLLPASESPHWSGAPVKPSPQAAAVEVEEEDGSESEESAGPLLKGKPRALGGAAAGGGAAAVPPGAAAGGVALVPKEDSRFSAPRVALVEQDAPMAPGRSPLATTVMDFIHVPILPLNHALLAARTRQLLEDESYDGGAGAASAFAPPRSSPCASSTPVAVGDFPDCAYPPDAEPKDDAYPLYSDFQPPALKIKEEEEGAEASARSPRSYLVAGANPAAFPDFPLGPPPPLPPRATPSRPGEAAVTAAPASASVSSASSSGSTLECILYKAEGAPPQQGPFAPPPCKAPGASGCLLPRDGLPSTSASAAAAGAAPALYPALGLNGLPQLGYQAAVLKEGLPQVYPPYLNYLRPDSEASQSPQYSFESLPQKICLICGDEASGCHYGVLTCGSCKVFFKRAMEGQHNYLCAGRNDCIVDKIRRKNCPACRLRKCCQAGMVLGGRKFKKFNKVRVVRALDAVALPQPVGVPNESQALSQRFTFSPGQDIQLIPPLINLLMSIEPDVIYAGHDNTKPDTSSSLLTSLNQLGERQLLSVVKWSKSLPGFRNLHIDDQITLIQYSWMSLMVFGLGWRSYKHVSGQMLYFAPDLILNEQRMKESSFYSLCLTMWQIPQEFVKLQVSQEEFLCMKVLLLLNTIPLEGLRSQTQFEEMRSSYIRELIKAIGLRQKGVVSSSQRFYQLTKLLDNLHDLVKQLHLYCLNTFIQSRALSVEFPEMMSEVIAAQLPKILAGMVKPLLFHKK
Chain of Cytochrome P450 2D6 (Homo sapiens) (P10635 whole entry, looked up): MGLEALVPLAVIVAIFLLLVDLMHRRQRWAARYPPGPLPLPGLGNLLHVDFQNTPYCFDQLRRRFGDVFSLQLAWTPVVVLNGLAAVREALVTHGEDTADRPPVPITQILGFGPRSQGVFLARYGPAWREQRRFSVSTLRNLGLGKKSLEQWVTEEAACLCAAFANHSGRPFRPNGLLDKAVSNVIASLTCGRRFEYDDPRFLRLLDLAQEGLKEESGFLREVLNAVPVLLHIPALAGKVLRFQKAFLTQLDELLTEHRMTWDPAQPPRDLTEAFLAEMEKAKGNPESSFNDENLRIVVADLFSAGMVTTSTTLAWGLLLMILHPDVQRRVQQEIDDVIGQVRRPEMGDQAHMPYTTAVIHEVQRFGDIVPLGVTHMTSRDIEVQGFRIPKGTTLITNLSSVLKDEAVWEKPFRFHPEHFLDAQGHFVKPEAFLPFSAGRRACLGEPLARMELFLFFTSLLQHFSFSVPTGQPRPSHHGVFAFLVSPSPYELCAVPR
Chain of Thyrotropin-releasing hormone receptor (Homo sapiens) (P34981 whole entry, looked up): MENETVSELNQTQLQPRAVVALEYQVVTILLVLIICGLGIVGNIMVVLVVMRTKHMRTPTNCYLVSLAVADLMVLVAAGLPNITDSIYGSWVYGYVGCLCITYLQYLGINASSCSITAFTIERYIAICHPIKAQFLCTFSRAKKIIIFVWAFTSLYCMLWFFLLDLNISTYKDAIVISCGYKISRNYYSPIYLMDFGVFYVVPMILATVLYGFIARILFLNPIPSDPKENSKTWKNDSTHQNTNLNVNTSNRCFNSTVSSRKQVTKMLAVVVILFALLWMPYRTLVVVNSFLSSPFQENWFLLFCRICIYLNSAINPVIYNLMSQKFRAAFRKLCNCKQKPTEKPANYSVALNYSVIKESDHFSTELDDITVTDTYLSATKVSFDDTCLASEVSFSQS
Chain of Cytochrome P450 2C19 (Homo sapiens) (P33261 whole entry, looked up): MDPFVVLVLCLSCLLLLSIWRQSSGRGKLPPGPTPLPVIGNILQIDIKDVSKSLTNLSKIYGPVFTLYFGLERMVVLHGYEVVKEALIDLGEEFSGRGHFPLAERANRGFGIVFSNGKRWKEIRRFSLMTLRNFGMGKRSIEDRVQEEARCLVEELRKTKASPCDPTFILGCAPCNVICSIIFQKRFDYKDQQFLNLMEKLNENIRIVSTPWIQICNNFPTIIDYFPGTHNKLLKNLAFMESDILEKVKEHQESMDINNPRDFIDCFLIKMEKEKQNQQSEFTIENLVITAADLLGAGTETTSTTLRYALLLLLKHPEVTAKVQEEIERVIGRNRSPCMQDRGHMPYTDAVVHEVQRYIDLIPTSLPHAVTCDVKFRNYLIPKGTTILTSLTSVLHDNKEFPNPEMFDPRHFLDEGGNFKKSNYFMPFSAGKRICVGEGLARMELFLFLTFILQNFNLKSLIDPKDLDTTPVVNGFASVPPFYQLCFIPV

## CC(C)C(=O)OCc1ccccc1
[1]
  Potency: inactive
[2]
  Potency: inactive
[3]
  Potency: inactive
[4]
  Potency: inactive
[5]
  Potency: inactive
[6]
  Potency: inactive
[7]
  Potency: inactive
[8]
  Potency: inactive
[9]
  Potency: inactive
[10]
  Potency: inactive
[11]
  Potency: inactive
[12]
  Potency: inactive
[13]
  Potency: inactive
[14]
  Potency: inactive
[15]
  Potency: inactive

## c1ccc(Sc2ccccc2)cc1
[1]
  Potency: inactive
[2]
  Potency: inactive
[3]
  Potency: inactive
[4]
  Potency: inactive
[5]
  Potency: inactive
[7]
  Potency: inactive
[8]
  Potency: inactive
[9]
  Potency: inactive
[10]
  Potency: inactive
[11]
  Potency: inactive
[13]
  Potency: inactive
[14]
  Potency: 7.1 µM (active)
[15]
  Potency: inactive

## OCCCS
[1]
  Potency: inactive
[2]
  Potency: inactive
[3]
  Potency: inactive
[4]
  Potency: inactive
[5]
  Potency: inactive
[6]
  Potency: inactive
[7]
  Potency: inactive
[8]
  Potency: inactive
[10]
  Potency: inactive
[11]
  Potency: inactive
[13]
  Potency: inactive
[14]
  Potency: inactive
[15]
  Potency: inactive

## O=S(=O)(O)c1cc(S(=O)(=O)O)c2ccc3c(S(=O)(=O)O)cc(S(=O)(=O)O)c4ccc1c2c43
[1]
  activity change, negative = inhibition: 5.54% [at 18.9 µM]
[2]
  activity change, negative = cytotoxicity: -15.6% [at 18.9 µM]
[3]
  activity change, negative = cytotoxicity: -11.2% [at 19 µM]
[5]
  activity change, negative = cytotoxicity: 10.3% [at 15.8 µM]
[6]
  activation: 1.38% [at 15.8 µM]
[16]
  activity, negative = inhibition: -5.39% [at 10.5 µM]
[17]
  activation: -0.321% [at 11.8 µM]
[7]
  activity change, negative = cytotoxicity: 3.17% [at 19 µM]
[8]
  caspase activation: 0.784% [at 19 µM]
[9]
  activity change, negative = cytotoxicity: 5.57% [at 19 µM]
[10]
  caspase-3/7 activation: -0.007% [at 19 µM]
[11]
  activity change, negative = cytotoxicity: 6.28% [at 19 µM]
[12]
  activation: -3.44% [at 19 µM]
[13]
  activity change, negative = inhibition: -11.8% [at 23.6 µM]
[14]
  activity change, negative = inhibition: -18.9% [at 23.6 µM]
[15]
  activity change, negative = inhibition: -1.93% [at 23.6 µM]

## CCc1cccc(CC)c1N(COC)C(=O)CS(=O)(=O)O
[1]
  Potency: inactive
[2]
  Potency: inactive
[3]
  Potency: inactive
[5]
  Potency: inactive
[6]
  Potency: inactive
[16]
  Potency: inactive
[17]
  Potency: inactive
[7]
  Potency: inactive
[8]
  Potency: inactive
[9]
  Potency: inactive
[10]
  Potency: inactive
[11]
  Potency: inactive
[12]
  Potency: inactive
[13]
  Potency: inactive
[14]
  Potency: inactive

## CCCCN(CCCC)CCC(O)c1cc2c(Cl)cc(Cl)cc2c2cc(C(F)(F)F)ccc12 (stereo unspecified)
[1]
  Potency: inactive
[2]
  Potency: inactive
[3]
  Potency: inactive
[4]
  Potency: inactive
[5]
  Potency: inactive
[7]
  Potency: 26.6 µM (active)
[8]
  Potency: inactive
[9]
  Potency: 26.6 µM (active)
[10]
  Potency: inactive
[11]
  Potency: inactive
[12]
  Potency: 21.1 µM (active)
[18]
  Potency: inactive
[19]
  Potency: inactive
[13]
  Potency: 1.55 µM (active)
[14]
  Potency: inactive
[15]
  Potency: inactive

## CCCCCCCC(C)=O
[1]
  Potency: inactive
[2]
  Potency: inactive
[3]
  Potency: inactive
[4]
  Potency: inactive
[5]
  Potency: inactive
[6]
  Potency: inactive
[7]
  Potency: inactive
[8]
  Potency: inactive
[9]
  Potency: inactive
[10]
  Potency: inactive
[11]
  Potency: inactive
[13]
  Potency: inactive
[14]
  Potency: inactive
[15]
  Potency: inactive

## Brc1ccccn1
[1]
  Potency: inactive
[2]
  Potency: inactive
[3]
  Potency: inactive
[4]
  Potency: inactive
[5]
  Potency: inactive
[16]
  Potency: inactive
[17]
  Potency: inactive
[7]
  Potency: inactive
[8]
  Potency: inactive
[9]
  Potency: inactive
[10]
  Potency: inactive
[11]
  Potency: inactive
[13]
  Potency: inactive
[14]
  Potency: inactive
[15]
  Potency: inactive

## Cc1cnccn1
[1]
  Potency: inactive
[2]
  Potency: inactive
[3]
  Potency: inactive
[4]
  Potency: inactive
[5]
  Potency: inactive
[16]
  Potency: inactive
[17]
  Potency: inactive
[7]
  Potency: inactive
[8]
  Potency: inactive
[9]
  Potency: inactive
[10]
  Potency: inactive
[11]
  Potency: inactive
[12]
  Potency: inactive
[13]
  Potency: inactive
[15]
  Potency: inactive

## Cc1cccc(N(C)C)c1
[1]
  Potency: inactive
[2]
  Potency: inactive
[3]
  Potency: inactive
[4]
  Potency: inactive
[5]
  Potency: inactive
[6]
  Potency: inactive
[7]
  Potency: inactive
[8]
  Potency: inactive
[9]
  Potency: inactive
[10]
  Potency: inactive
[11]
  Potency: inactive
[12]
  Potency: inactive
[13]
  Potency: inactive
[15]
  Potency: inactive

## CCCC(=O)OCC(COC(=O)CCC)OC(=O)CCC
[1]
  Potency: inactive
[3]
  Potency: inactive
[4]
  Potency: inactive
[5]
  Potency: inactive
[6]
  Potency: inactive
[16]
  Potency: inactive
[17]
  Potency: inactive
[7]
  Potency: inactive
[8]
  Potency: inactive
[9]
  Potency: inactive
[10]
  Potency: inactive
[11]
  Potency: inactive
[12]
  Potency: inactive
[13]
  Potency: inactive
[15]
  Potency: 5.64 µM (active)
